Reference: PubChem BioAssay (Tox21)
A number with no mark means an inactive call. Results filed as inconclusive are left out. Where a call stands in place of a potency, no number is given. The source made the active and inactive calls. Unless noted, the call rests on the fitted dose curve; in most records, active means well fitted curve in the direction sought with a large enough effect in the repeat runs; inconclusive means weak or mixed curves; inactive means no such curve, though single readings can be large; an effect the other way counts as inactive or inconclusive.

What was measured:
[1] = qHTS assay to identify small molecule antagonists of the sonic hedgehog signaling (Shh) pathway (AID 1259369; calls by dose curve; further: nearly all actives have a fitted effect of over 45% in size)
Outline: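 Conditioned medium drives Shh signalling in 3T3Gli1-Luc cells; compounds in DMSO co-applied, 24hr at 37 C, then luciferase luminescence.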

[2] = biological target: Estrogen receptor beta (Homo sapiens) (UniProt Q92731); assay: qHTS assay to identify small molecule antagonists of the estrogen receptor beta (ER-beta) signaling pathway (AID 1259378; active means well fitted inhibition curve with a large enough effect in the signal ratio in the repeat runs, not every such curve was filed as active; the % refers to the signal ratio; further: potency means the concentration at half of the fitted maximal effect)
Estrogen receptor beta (Homo sapiens), sequence (Q92731 whole entry, looked up): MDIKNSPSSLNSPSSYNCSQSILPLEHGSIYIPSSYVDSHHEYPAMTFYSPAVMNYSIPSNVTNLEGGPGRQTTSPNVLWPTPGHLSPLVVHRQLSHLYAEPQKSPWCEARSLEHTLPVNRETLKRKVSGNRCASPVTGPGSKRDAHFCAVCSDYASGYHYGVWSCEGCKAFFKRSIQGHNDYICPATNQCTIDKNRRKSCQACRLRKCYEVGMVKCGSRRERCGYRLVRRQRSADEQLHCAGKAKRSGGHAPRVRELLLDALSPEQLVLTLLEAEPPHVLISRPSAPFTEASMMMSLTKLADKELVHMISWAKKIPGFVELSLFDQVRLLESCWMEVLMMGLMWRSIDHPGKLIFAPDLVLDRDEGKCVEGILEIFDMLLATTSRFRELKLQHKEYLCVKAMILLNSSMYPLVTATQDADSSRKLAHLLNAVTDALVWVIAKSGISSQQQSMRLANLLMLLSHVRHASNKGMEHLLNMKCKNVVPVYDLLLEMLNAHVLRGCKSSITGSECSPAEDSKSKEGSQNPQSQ
Outline: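 ER-beta-UAS-bla HEK293T (GripTite) cells in 2% charcoal-stripped FBS medium were preincubated 6 hr at 37C, dosed with compound, then stimulated with 1 nM E2 (final) for 16 hr; beta-lactamase reporter read by B/G FRET fluorescence after 2 hr substrate loading.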

[3] = qHTS assay to identify small molecule agonists of the androgen receptor (AR) signaling pathway in the presence of an antagonist - cell viability counter screen (AID 1259379); further: nearly all actives have a fitted effect of over 25% in size; further: potency means the concentration at half of the fitted maximal effect;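 on activity change, negative = cytotoxicity: MDA-kb2 human breast cancer cells carrying an MMTV luciferase reporter; series mostly up to about 92 µM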
Outline: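 A CellTiter-Fluor read-out measured viability of MDA-kb2 reporter cells (MMTV promoter with AR and GR response elements). Treatment: nilutamide 3.0uM final with compounds at 15 concentrations, 16 hr, 37C, 0% CO2.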

[4] = qHTS assay to identify small molecule agonists of the estrogen receptor beta (ER-beta) signaling pathway - cell viability counter screen (AID 1259380); further: nearly all actives have a fitted effect of over 30% in size; further: potency means the concentration at half of the fitted maximal effect
Outline: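 Cells used were ER-beta-UAS-bla HEK293T in medium with 2% charcoal-stripped FBS. They were treated for 16 hr at 37C. Viability came from CellTiter-Glo luminescence.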

[5] = qHTS assay to identify small molecule antagonists of the estrogen receptor beta (ER-beta) signaling pathway - cell viability counter screen (AID 1259382); further: series mostly up to about 92 µM; nearly all actives have a fitted effect of over 55% in size
Outline: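 Agonist-stimulated (1nM E2) ER-beta-UAS-bla HEK293T cells are incubated with library compounds for 16 hr at 37C. Cell viability is then assessed in the reporter-assay wells by adding CellTiter-Glo and reading luminescence after 30 min.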

[6] = biological target: Estrogen receptor (Homo sapiens) (UniProt P03372); assay: qHTS assay to identify small molecule agonists of the estrogen receptor alpha (ER-alpha) signaling pathway in the presence of an antagonist (AID 1259383; calls by dose curve; further: top concentration of the series differs between compounds; nearly all actives have a fitted effect of over 15% in size)
Estrogen receptor (Homo sapiens), sequence (P03372 whole entry, looked up): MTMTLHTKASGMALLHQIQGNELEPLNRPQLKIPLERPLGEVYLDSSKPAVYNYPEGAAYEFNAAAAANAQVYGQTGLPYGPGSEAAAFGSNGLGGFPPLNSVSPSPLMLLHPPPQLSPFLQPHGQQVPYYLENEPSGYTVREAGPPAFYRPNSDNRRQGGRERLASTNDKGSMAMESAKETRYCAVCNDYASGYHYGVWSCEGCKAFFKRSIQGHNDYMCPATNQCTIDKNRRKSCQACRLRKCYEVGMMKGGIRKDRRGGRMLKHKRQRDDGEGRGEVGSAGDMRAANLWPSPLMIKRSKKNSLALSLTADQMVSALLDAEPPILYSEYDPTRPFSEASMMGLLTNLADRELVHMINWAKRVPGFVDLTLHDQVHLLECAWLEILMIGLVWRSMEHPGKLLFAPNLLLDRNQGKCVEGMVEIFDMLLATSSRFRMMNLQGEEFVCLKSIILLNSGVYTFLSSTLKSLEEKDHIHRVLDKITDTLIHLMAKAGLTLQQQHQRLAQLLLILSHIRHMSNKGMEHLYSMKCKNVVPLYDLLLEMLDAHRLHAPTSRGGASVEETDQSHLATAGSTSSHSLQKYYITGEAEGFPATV
Outline: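 Using VM7Luc4E2 cells seeded 24hr before treatment, antagonist ICI-182,780 (10.0nM final) was added, followed by compounds at 15 concentrations. Plates incubated 22hr; ONE-Glo luminescence quantified reporter activity.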

[7] = qHTS assay to identify small molecule agonists or antagonists of the thyroid stimulating hormone receptor (TSHR) signaling pathway - wild type cell line counter screen (AID 1259384; calls by dose curve)
Outline: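 Wild-type HEK293 cells were plated 18 h at 37 C/5% CO2, pin-dosed with compound plus Ro20-1724 medium, held 30 min at room temperature, then given cAMP-d2 and anti-cAMP-cryptate; fluorescence was read after 1 h. Fifteen concentrations, triplicate.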

[8] = biological target: Thyrotropin receptor (Homo sapiens) (UniProt P16473); assay: qHTS assay to identify small molecule antagonists of the thyroid stimulating hormone receptor (TSHR) signaling pathway (AID 1259385; calls by dose curve; further: nearly all actives have a fitted effect of over 20% in size; further: potency means the concentration at half of the fitted maximal effect)
Thyrotropin receptor (Homo sapiens), sequence (P16473 whole entry, looked up): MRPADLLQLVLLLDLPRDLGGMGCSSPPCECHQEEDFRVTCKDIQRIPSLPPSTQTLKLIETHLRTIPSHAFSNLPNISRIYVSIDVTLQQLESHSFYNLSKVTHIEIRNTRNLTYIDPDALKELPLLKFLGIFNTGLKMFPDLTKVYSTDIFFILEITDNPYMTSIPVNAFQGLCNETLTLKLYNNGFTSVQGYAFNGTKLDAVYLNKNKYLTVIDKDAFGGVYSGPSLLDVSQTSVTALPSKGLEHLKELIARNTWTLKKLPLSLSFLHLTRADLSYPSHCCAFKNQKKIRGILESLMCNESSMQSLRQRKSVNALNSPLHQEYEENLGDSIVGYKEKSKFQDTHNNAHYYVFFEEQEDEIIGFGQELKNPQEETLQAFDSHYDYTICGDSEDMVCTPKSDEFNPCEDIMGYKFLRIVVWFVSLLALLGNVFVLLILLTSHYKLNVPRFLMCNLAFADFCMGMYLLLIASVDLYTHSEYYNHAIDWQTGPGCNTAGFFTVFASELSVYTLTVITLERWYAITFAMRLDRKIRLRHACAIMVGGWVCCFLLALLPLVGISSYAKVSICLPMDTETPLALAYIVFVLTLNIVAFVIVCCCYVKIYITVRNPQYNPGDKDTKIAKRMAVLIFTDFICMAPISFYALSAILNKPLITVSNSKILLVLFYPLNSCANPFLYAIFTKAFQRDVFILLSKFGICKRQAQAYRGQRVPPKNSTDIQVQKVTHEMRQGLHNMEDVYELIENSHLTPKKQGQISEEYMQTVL
Outline: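 TSHR-HEK293 cells were plated and held 18 h at 37C/5% CO2, then given compound plus Ro20-1724 and stimulated with TSH at 1.5 ng/mL final. After 30 min at room temperature, cAMP was detected with cAMP-d2/anti-cAMP-cryptate (1 h) by fluorescence.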

[9] = qHTS assay to identify small molecule agonists of the estrogen receptor alpha (ER-alpha) signaling pathway in the presence of an antagonist - cell viability counter screen (AID 1259386);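 further: cells exposed to compounds for 22 h at 37 °C before the viability read; nearly all actives have a fitted effect of over 30% in size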; further: potency means the concentration at half of the fitted maximal effect; on activity change, negative = cytotoxicity: series mostly up to about 92 µM
Outline: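 ICI-182,780 at 10.0nM final accompanies the compound titration (15 concentrations, 22hr, 37C) on VM7Luc4E2 cells. The CellTiter-Fluor fluorescence readout runs in the same wells as the luciferase assay.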

[10] = biological target: Progesterone receptor (Homo sapiens) (UniProt P06401); assay: qHTS assay to identify small molecule agonists of the progesterone receptor (PR) signaling pathway (AID 1346784; calls by dose curve; further: nearly all actives have a fitted effect of over 30% in size)
Progesterone receptor (Homo sapiens), sequence (P06401 whole entry, looked up): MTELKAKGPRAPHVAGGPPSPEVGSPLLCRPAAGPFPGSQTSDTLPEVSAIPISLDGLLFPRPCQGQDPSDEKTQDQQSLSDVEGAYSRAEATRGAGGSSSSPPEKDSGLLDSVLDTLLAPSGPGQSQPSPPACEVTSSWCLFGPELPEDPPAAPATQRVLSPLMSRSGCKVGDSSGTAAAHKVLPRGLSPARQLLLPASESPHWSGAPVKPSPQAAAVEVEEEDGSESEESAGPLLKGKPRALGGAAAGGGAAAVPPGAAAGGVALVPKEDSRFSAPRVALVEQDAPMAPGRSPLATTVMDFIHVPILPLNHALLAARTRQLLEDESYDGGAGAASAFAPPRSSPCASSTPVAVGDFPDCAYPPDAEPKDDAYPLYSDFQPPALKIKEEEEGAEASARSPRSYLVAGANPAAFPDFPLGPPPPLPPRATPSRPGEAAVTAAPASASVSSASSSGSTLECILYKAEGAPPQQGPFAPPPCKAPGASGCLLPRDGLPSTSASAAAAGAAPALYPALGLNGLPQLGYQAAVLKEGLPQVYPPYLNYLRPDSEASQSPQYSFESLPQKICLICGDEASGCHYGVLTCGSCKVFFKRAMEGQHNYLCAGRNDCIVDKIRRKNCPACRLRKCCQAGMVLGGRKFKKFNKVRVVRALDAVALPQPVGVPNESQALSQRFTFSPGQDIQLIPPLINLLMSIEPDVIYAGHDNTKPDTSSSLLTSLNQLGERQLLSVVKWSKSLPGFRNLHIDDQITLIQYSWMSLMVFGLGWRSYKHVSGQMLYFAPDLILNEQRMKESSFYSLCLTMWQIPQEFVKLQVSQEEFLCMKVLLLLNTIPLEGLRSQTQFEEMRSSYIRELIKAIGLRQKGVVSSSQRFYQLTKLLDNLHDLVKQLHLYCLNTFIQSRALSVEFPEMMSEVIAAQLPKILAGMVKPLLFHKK
Outline: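 HEK 293T PR-UAS-bla reporter cells, 2% charcoal-stripped FBS; 6 hr settle at 37C/5% CO2, compound (DMSO) 16 hr, LiveBLAzer B/G FRET substrate 2 hr RT, fluorescence intensity read.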

[11] = biological target: Progesterone receptor (Homo sapiens) (UniProt P06401); assay: qHTS assay to identify small molecule antagonists of the progesterone receptor (PR) signaling pathway (AID 1346795; active means well fitted inhibition curve with a large enough effect in the signal ratio in the repeat runs, not every such curve was filed as active; the % refers to the signal ratio)
Outline: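 Beta-lactamase reporter, HEK293T PR-UAS-bla line; 2% charcoal-stripped FBS; 6 hr pre-incubation, 37C/5% CO2. Compound + R5020 1 nM final, 16 hr. LiveBLAzer B/G FRET substrate, 2 hr RT; fluorescence intensity read.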

[12] = qHTS assay to identify small molecule antagonists of the progesterone receptor (PR) signaling pathway - cell viability counter screen (AID 1346798); further: nearly all actives have a fitted effect of over 50% in size; further: potency means the concentration at half of the fitted maximal effect; on activity change, negative = cytotoxicity: series mostly up to about 92 µM
Outline: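 Luminescence readout (CellTiter-Glo, 30 min, RT) of viability in PR-UAS-bla HEK293T cells exposed to compound and R5020 agonist for 16 hr at 37C, 5% CO2; run in the same wells as the beta-lactamase reporter read.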

[13] = qHTS assay to identify small molecule agonists of the progesterone receptor (PR) signaling pathway - cell viability counter screen (AID 1346799; calls by dose curve; further: nearly all actives have a fitted effect of over 45% in size; further: potency means the concentration at half of the fitted maximal effect)
Outline: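 HEK293T PR-UAS-bla, 3,000 cells/well, 2% charcoal-stripped FBS; 6 h settle, compound 16 h at 37C/5% CO2; LiveBLAzer 2 h RT, then CellTiter-Glo 30 min RT, luminescence read.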

[14] = qHTS assay to identify small molecule antagonists of the TGF-beta/Smad signaling pathway - cell viability counter screen (AID 1346824); further: nearly all actives have a fitted effect of over 50% in size
Outline: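 SBE-bla HEK 293T cells were plated overnight at 37 C, then given compounds in DMSO plus TGF-beta1 (added as 0.25 ng/mL solution) for 5 hr. After the bla read, CellTiter-Glo was added to the same wells and luminescence read after 30 min at room temperature.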

[15] = qHTS assay to identify small molecule agonists of the TGF-beta/Smad signaling pathway - cell viability counter screen (AID 1346829); further: top concentration of the series differs between compounds; nearly all actives have a fitted effect of over 45% in size
Outline: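 Here the cytotoxicity of library compounds is measured in SBE-bla HEK 293T cells treated for 5 hr, using CellTiter-Glo added to wells already read for the beta-lactamase reporter.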

[16] = qHTS assay to identify small molecule agonists of the TGF-beta/Smad signaling pathway (AID 1346859; active means well fitted activation curve with a large enough effect in the signal ratio in the repeat runs, not every such curve was filed as active; the % refers to the signal ratio; further: potency means the concentration at half of the fitted maximal effect; on activation: series mostly up to about 77 µM)
Outline: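 Read-out: fluorescence at 460 and 530 nm (405 nm excitation) after a 2 hr room-temperature incubation with beta-lactamase FRET substrate. SBE-bla HEK 293T cells had been treated with test compounds for 5 hr at 37 C.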

[17] = biological target: Thyrotropin-releasing hormone receptor (Homo sapiens) (UniProt P34981); assay: qHTS assay to identify small molecule antagonists of the thyrotropin-releasing hormone receptor (TRHR) signaling pathway (AID 1346877; active means well fitted inhibition curve with a large enough effect in the repeat runs, not every such curve was filed as active; further: series mostly up to about 51 µM)
Thyrotropin-releasing hormone receptor (Homo sapiens), sequence (P34981 whole entry, looked up): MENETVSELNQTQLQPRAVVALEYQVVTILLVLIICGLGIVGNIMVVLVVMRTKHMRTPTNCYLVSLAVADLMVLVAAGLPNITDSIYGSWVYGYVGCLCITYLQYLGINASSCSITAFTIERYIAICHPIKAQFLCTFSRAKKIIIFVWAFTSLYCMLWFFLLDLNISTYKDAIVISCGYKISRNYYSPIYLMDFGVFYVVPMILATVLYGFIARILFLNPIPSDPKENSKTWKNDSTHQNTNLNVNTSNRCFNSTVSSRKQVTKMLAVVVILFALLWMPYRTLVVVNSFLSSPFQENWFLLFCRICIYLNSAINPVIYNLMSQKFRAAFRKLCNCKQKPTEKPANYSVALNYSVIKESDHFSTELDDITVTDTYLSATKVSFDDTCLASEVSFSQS
Outline: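 Screening used HEK293 cells engineered with TRHR, with a brief 5 min room-temperature compound exposure preceding addition of TRH to 1 nM. The read-out was kinetic calcium-dye fluorescence, concentration-response from 15 doses in triplicate.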

[18] = biological target: Thyrotropin-releasing hormone receptor (Homo sapiens) (UniProt P34981); assay: qHTS assay to identify small molecule agonists of the thyrotropin-releasing hormone receptor (TRHR) signaling pathway (AID 1346891; calls by dose curve;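 further: HEK293 cells expressing TRHR with calcium dye readout; series mostly up to about 58 µM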)
Outline: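 HEK293/TRHR cells, 1500 per well, 18 h 37 °C; Ca dye 2 h 37 °C; pin-tool compound addition (agonist mode); kinetic fluorescence 3 min, 1 s reads; 15 concentrations, triplicate.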

[19] = biological target: Androgen receptor (Homo sapiens) (UniProt P10275); assay: qHTS assay to identify small molecule agonists of the androgen receptor (AR) signaling pathway in the presence of an antagonist (AID 1259381; calls by dose curve; further: nearly all actives have a fitted effect of over 15% in size)
Androgen receptor (Homo sapiens), sequence (P10275 whole entry, looked up): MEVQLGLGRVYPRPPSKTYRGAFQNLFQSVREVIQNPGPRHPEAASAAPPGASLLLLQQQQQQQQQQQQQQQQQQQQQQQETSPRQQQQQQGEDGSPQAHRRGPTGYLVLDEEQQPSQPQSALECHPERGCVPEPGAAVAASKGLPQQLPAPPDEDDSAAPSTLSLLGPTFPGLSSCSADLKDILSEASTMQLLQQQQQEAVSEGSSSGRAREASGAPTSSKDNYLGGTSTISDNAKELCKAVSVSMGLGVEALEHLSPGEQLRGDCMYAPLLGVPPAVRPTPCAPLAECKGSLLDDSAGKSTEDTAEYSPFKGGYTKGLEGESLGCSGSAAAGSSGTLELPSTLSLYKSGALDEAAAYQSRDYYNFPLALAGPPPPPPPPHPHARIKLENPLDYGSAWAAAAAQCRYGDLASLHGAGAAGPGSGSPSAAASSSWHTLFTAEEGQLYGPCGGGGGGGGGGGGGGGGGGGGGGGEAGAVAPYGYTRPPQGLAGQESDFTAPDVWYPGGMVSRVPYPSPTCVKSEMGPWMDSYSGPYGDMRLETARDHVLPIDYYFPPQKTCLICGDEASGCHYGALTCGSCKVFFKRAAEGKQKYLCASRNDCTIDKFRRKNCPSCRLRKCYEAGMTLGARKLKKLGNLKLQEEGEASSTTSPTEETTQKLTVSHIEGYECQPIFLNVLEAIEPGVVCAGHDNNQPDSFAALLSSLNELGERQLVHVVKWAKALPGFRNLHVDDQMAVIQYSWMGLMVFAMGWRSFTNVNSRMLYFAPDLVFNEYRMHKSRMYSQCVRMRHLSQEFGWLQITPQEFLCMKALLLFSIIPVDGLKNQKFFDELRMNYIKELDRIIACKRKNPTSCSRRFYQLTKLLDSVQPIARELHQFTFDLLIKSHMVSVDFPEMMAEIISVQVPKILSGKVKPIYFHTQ
Outline: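 Using human MDA-kb2 cells with an MMTV promoter–luciferase construct (AR and GR response elements), agonist activity is scored under 3.0uM nilutamide (final) co-treatment; 16hr incubation, 37C, luminescence readout via ONE-Glo.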

[20] = biological target: Estrogen receptor beta (Homo sapiens) (UniProt Q92731); assay: qHTS assay to identify small molecule agonists of the estrogen receptor beta (ER-beta) signaling pathway (AID 1259377; active means well fitted activation curve with a large enough effect in the signal ratio in the repeat runs, not every such curve was filed as active; the % refers to the signal ratio)
Outline: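 Beta-lactamase reporter readout: fluorescence of LiveBLAzer B/G FRET substrate after 2 h at room temperature, following 16 h compound treatment of ER-beta-UAS-bla HEK293T cells at 37C in 2% charcoal-stripped FBS medium.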

CC(CSC(=O)c1ccccc1)C(=O)N1C[C@@H](Sc2ccccc2)C[C@H]1C(=O)O (some centres undefined)
activity change, negative = inhibition [1]: 9.12% [at 19 µM] | activity, negative = inhibition [2]: -3.38% [at 19 µM] | activity change, negative = cytotoxicity [3]: 1.42% [at 19 µM] | activity change, negative = cytotoxicity [4]: 0.0866% [at 19 µM] | activity change, negative = cytotoxicity [5]: 5.8% [at 19 µM] | Potency [6]: inactive | cAMP activity change [7]: 7.8% [at 18.9 µM, stronger effect = higher value] | activity change, negative = inhibition [8]: -6.99% [at 19 µM] | activity change, negative = cytotoxicity [9]: 3.85% [at 19 µM] | activation [10]: -0.419% [at 19 µM] | activity change, negative = inhibition [11]: 1.77% [at 18.9 µM] | activity change, negative = cytotoxicity [12]: -8.73% [at 18.9 µM] | activity change, negative = cytotoxicity [13]: -1.53% [at 19 µM] | viability change, negative = cytotoxic [14]: -6.88% [at 15.8 µM] | activity change, negative = cytotoxicity [15]: 4% [at 15.8 µM] | activation [16]: 0.21% [at 15.8 µM] | activity, negative = inhibition [17]: -5.47% [at 10.5 µM] | activation [18]: -0.201% [at 11.8 µM]

CCCCCCCCCCCCCCCCCCOS(=O)(=O)O
Potency [1]: inactive | Potency [2]: 48.6 µM (active) | Potency [3]: inactive | Potency [4]: 48.6 µM (active) | Potency [6]: inactive | Potency [7]: inactive | Potency [8]: 68.6 µM (active) | Potency [9]: inactive | Potency [10]: inactive | Potency [11]: inactive | Potency [12]: 54.5 µM (active) | Potency [13]: 48.6 µM (active) | outcome [15]: inactive | Potency [16]: inactive | outcome [17]: inactive | Potency [18]: inactive

O=[N+]([O-])c1ccc(NCCO)c(OCCO)c1
Potency [1]: inactive | Potency [2]: inactive | Potency [3]: 54.5 µM (active) | Potency [4]: inactive | Potency [19]: inactive | Potency [5]: inactive | Potency [7]: inactive | Potency [8]: inactive | Potency [9]: 27.3 µM (active) | Potency [10]: inactive | Potency [11]: inactive | Potency [12]: inactive | Potency [13]: inactive | Potency [14]: inactive | outcome [15]: inactive | outcome [17]: inactive | Potency [18]: inactive

CCO[Si](CCCCl)(OCC)OCC
Potency [1]: inactive | Potency [2]: inactive | Potency [3]: inactive | Potency [4]: inactive | Potency [5]: inactive | Potency [6]: inactive | Potency [7]: inactive | Potency [8]: inactive | Potency [9]: inactive | Potency [10]: inactive | Potency [14]: inactive | outcome [15]: inactive | Potency [16]: inactive | outcome [17]: inactive | Potency [18]: inactive

Brc1c2ccccc2c(Br)c2ccccc12
activity change, negative = inhibition [1]: 2.55% [at 8.39 µM] | activity, negative = inhibition [2]: 14.5% [at 8.39 µM] | activity change, negative = cytotoxicity [3]: 0.897% [at 8.39 µM] | activity change, negative = cytotoxicity [4]: 1.65% [at 8.39 µM] | activity change, negative = cytotoxicity [5]: 7.62% [at 8.39 µM] | activation [6]: -0.192% [at 8.39 µM] | cAMP activity change [7]: 1.89% [at 8.39 µM, stronger effect = higher value] | activity change, negative = inhibition [8]: -6.18% [at 8.39 µM] | activity change, negative = cytotoxicity [9]: 2.81% [at 8.39 µM] | activation [10]: 5.54% [at 8.39 µM] | activity change, negative = inhibition [11]: 3.87% [at 8.39 µM] | activity change, negative = cytotoxicity [12]: 3.37% [at 8.39 µM] | activity change, negative = cytotoxicity [13]: 18.6% [at 8.39 µM] | viability change, negative = cytotoxic [14]: 16.5% [at 6.97 µM] | activity change, negative = cytotoxicity [15]: -9.36% [at 6.97 µM] | Potency [16]: 2.22 µM (active) | activity, negative = inhibition [17]: -1.3% [at 4.65 µM] | activation [18]: 0.0356% [at 5.23 µM]

CC(=O)NO
Potency [1]: inactive | Potency [20]: inactive | Potency [3]: inactive | Potency [4]: inactive | Potency [5]: inactive | Potency [7]: inactive | Potency [8]: inactive | Potency [9]: inactive | Potency [13]: inactive | Potency [14]: inactive | outcome [15]: inactive | Potency [16]: inactive | outcome [17]: inactive | Potency [18]: inactive

Nc1cccc([N+](=O)[O-])c1
Potency [1]: inactive | Potency [2]: inactive | Potency [3]: inactive | Potency [4]: inactive | Potency [19]: inactive | Potency [5]: inactive | Potency [6]: inactive | Potency [9]: inactive | Potency [10]: inactive | Potency [12]: inactive | Potency [13]: inactive | Potency [14]: inactive | outcome [15]: inactive | Potency [16]: inactive | outcome [17]: inactive | Potency [18]: inactive
